Measurements taken from ChEMBL document CHEMBL1961873, “Compounds: GSK PKIS; Assays: Nanosyn kinase panel” (2012).

Columns and labels:
[1] = target: Serine/threonine-protein kinase MARK2 (Homo sapiens) (UniProt Q7KZI7); details: at 1 µM
[2] = target: PAS domain-containing serine/threonine-protein kinase (Homo sapiens) (UniProt Q96RG2); details: at 0.1 µM
[3] = target: PAS domain-containing serine/threonine-protein kinase (Homo sapiens) (UniProt Q96RG2); details: at 1 µM
[4] = target: Phosphorylase b kinase gamma catalytic chain, skeletal muscle/heart isoform (Homo sapiens) (UniProt Q16816); details: at 0.1 µM
Chain of Phosphorylase b kinase gamma catalytic chain, skeletal muscle/heart isoform (Homo sapiens) (Q16816 whole entry, looked up, canonical isoform): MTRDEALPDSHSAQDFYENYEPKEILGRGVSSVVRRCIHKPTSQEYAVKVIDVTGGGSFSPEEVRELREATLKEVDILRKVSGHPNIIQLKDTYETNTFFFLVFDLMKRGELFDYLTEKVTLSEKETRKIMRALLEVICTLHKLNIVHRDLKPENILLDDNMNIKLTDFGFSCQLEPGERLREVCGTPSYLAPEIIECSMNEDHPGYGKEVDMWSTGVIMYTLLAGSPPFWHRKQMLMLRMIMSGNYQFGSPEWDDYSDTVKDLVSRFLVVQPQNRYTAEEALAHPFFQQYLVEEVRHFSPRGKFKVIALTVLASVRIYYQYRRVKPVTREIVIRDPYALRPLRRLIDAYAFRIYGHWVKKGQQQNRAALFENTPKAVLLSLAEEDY

[5] = target: Phosphorylase b kinase gamma catalytic chain, skeletal muscle/heart isoform (Homo sapiens) (UniProt Q16816); details: at 1 µM
[6] = target: T1, Phosphorylase b kinase gamma catalytic chain, liver/testis isoform (Homo sapiens) (UniProt P15735); details: at 0.1 µM
T1 sequence (whole entry): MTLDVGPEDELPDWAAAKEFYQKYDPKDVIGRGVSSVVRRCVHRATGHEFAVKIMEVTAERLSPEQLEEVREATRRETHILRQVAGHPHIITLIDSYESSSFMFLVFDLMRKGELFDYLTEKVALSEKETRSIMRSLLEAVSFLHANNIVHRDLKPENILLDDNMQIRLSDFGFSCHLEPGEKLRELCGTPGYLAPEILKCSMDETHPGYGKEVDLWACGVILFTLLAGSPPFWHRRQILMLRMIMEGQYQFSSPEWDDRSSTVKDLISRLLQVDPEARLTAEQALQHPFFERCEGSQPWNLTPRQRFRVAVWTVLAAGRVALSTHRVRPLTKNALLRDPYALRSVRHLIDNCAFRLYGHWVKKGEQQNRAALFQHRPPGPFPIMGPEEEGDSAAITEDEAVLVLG

[7] = target: T1, Phosphorylase b kinase gamma catalytic chain, liver/testis isoform (Homo sapiens); details: at 1 µM
[8] = target: Serine/threonine-protein kinase pim-1 (Homo sapiens) (UniProt P11309); details: at 0.1 µM
Chain of Serine/threonine-protein kinase pim-1 (Homo sapiens) (P11309 whole entry, looked up): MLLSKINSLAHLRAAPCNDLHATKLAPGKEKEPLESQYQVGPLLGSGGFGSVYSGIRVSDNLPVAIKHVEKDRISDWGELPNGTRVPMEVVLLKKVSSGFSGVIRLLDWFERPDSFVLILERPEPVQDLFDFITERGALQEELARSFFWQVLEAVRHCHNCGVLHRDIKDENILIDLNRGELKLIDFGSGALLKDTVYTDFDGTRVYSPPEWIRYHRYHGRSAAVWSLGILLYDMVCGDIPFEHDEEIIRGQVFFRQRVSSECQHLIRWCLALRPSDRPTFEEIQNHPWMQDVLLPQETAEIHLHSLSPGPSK

[9] = target: Serine/threonine-protein kinase pim-1 (Homo sapiens) (UniProt P11309); details: at 1 µM
[10] = target: Serine/threonine-protein kinase pim-2 (Homo sapiens) (UniProt Q9P1W9); details: at 0.1 µM
Chain of Serine/threonine-protein kinase pim-2 (Homo sapiens) (Q9P1W9 whole entry, looked up): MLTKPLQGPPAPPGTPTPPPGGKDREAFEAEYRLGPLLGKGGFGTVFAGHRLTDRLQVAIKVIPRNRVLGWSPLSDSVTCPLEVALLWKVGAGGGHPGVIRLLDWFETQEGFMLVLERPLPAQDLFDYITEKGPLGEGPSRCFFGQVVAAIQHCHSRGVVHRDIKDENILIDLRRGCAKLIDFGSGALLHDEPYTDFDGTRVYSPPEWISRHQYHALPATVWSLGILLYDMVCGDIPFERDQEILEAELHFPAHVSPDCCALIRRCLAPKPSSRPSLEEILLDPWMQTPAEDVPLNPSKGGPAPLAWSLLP

[11] = target: Serine/threonine-protein kinase pim-2 (Homo sapiens) (UniProt Q9P1W9); details: at 1 µM
[12] = target: Serine/threonine-protein kinase pim-3 (Homo sapiens) (UniProt Q86V86); details: at 0.1 µM
[13] = target: Serine/threonine-protein kinase pim-3 (Homo sapiens) (UniProt Q86V86); details: at 1 µM
[14] = target: T2, MAP kinase-activated protein kinase 5 (Homo sapiens) (UniProt Q8IW41); details: at 0.1 µM
T2 sequence (whole entry): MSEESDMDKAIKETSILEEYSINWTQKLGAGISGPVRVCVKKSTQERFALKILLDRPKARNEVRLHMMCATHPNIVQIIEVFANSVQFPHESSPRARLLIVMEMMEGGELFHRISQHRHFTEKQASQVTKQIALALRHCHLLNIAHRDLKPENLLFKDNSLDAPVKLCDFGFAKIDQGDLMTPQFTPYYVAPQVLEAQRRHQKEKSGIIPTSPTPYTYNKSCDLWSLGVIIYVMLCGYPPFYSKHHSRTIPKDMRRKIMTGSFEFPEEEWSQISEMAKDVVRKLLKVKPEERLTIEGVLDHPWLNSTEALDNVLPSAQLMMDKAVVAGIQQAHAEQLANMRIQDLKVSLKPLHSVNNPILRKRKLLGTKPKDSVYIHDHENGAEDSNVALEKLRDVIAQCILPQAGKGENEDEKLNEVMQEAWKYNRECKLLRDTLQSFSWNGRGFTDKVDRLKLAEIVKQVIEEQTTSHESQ

[15] = target: T2, MAP kinase-activated protein kinase 5 (Homo sapiens); details: at 1 µM
[16] = target: Serine/threonine-protein kinase SIK1 (Homo sapiens) (UniProt P57059); details: at 0.1 µM
[17] = target: Serine/threonine-protein kinase SIK1 (Homo sapiens) (UniProt P57059); details: at 1 µM
[18] = target: Serine/threonine-protein kinase SIK2 (Homo sapiens) (UniProt Q9H0K1); details: at 0.1 µM
Chain of Serine/threonine-protein kinase SIK2 (Homo sapiens) (Q9H0K1 whole entry, looked up): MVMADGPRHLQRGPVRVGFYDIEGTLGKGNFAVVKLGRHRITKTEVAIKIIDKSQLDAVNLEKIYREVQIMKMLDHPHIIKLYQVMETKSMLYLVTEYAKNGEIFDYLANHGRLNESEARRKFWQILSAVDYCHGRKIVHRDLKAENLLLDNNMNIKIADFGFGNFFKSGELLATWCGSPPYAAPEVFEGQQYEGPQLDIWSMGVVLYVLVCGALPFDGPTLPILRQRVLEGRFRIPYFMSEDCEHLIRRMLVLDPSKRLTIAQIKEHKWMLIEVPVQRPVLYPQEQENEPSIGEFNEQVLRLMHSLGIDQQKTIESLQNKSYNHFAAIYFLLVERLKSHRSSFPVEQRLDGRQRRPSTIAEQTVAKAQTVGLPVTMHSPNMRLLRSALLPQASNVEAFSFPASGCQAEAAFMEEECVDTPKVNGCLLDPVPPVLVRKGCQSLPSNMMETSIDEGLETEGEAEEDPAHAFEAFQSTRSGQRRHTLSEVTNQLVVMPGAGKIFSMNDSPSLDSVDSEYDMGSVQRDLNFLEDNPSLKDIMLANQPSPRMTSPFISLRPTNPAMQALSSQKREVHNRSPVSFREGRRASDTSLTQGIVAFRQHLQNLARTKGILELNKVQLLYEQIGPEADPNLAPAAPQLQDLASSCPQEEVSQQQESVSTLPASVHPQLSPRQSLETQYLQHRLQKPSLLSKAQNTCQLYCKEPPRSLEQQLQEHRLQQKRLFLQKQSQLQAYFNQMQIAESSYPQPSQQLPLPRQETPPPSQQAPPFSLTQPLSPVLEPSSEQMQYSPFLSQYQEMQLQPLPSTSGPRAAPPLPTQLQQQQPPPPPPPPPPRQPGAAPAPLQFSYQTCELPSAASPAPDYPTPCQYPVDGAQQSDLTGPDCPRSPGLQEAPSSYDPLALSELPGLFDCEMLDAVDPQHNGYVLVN

[19] = target: Serine/threonine-protein kinase SIK2 (Homo sapiens) (UniProt Q9H0K1); details: at 1 µM
[20] = target: T3, Serine/threonine-protein kinase TBK1 (Homo sapiens) (UniProt Q9UHD2); details: at 0.1 µM;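 further: values are the mean TBK1 inhibition, taken from the GSK PKIS screening data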
T3 sequence (whole entry): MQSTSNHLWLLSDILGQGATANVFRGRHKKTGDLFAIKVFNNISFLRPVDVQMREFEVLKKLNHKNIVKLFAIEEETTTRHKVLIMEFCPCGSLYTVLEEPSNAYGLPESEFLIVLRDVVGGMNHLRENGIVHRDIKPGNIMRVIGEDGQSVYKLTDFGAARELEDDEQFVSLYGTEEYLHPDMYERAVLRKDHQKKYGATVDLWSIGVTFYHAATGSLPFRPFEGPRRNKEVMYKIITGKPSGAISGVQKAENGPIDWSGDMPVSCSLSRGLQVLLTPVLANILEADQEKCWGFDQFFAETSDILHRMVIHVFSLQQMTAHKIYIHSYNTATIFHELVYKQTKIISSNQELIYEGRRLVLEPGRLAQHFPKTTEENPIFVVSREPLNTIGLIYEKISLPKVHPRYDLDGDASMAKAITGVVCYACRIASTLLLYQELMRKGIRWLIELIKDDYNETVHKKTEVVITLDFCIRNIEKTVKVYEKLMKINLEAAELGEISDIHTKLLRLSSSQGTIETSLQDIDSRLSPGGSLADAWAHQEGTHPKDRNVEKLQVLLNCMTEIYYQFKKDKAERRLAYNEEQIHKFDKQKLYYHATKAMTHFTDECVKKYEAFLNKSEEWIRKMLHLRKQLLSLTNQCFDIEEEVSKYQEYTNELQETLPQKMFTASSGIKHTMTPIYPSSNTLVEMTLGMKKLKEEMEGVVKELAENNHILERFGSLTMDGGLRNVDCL

Chain of PAS domain-containing serine/threonine-protein kinase (Homo sapiens) (Q96RG2 whole entry, the tested form may be a part, canonical isoform): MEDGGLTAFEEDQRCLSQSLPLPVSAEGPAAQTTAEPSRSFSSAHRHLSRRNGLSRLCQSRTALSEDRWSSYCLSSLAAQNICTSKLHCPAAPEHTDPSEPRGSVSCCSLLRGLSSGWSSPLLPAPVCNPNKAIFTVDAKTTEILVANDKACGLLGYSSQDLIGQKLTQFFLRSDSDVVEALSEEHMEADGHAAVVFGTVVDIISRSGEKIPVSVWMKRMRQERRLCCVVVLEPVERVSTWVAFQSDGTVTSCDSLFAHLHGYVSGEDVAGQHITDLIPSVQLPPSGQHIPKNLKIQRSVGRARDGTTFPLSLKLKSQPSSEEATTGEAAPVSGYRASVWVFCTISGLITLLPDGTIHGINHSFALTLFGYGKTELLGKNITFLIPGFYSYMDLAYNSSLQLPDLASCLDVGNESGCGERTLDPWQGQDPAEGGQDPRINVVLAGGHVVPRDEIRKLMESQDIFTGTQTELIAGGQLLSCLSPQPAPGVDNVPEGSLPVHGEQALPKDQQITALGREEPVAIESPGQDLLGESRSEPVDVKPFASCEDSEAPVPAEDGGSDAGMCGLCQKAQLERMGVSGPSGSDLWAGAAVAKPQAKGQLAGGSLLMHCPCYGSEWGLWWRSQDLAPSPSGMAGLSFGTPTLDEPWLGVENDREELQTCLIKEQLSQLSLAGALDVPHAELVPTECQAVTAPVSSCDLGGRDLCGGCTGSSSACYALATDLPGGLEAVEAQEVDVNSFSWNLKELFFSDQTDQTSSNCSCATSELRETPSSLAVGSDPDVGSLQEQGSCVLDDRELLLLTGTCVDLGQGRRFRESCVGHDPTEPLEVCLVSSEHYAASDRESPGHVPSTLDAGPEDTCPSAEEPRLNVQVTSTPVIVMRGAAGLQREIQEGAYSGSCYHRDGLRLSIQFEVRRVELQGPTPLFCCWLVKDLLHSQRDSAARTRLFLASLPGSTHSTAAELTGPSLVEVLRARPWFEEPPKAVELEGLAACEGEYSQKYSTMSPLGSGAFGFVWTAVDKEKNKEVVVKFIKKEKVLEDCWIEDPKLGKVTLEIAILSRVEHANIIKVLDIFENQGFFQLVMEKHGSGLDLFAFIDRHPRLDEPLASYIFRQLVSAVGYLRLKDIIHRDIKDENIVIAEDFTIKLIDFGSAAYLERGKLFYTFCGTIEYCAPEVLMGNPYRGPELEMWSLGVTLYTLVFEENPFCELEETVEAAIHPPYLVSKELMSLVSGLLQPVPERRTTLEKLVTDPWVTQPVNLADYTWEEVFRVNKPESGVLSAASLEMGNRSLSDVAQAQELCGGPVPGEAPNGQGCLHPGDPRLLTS
Chain of Serine/threonine-protein kinase MARK2 (Homo sapiens) (Q7KZI7 whole entry, the tested form may be a part): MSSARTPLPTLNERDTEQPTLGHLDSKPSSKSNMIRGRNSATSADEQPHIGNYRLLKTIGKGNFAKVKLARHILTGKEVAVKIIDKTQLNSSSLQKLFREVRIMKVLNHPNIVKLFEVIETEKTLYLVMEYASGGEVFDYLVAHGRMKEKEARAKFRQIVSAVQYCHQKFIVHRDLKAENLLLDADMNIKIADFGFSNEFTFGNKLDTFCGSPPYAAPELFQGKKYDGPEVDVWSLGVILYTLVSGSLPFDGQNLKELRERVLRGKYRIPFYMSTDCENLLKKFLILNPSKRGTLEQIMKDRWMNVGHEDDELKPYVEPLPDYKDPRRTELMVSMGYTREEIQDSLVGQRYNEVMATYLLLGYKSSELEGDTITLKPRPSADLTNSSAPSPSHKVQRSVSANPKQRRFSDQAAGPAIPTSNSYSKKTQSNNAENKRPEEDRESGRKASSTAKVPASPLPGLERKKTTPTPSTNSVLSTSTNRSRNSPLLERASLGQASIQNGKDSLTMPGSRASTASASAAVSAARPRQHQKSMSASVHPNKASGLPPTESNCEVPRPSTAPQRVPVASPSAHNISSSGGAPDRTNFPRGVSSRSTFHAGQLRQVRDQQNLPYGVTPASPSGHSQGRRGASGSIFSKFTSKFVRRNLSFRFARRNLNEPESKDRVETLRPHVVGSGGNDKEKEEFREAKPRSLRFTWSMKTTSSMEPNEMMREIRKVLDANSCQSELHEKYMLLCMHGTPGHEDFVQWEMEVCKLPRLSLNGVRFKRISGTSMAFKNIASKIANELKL

SMILES	inhibition [1] [%]	inhibition [2] [%]	inhibition [3] [%]	inhibition [4] [%]	inhibition [5] [%]	inhibition [6] [%]	inhibition [7] [%]	inhibition [8] [%]	inhibition [9] [%]	inhibition [10] [%]	inhibition [11] [%]	inhibition [12] [%]	inhibition [13] [%]	inhibition [14] [%]	inhibition [15] [%]	inhibition [16] [%]	inhibition [17] [%]	inhibition [18] [%]	inhibition [19] [%]	inhibition [20] [%]
Cc1cc(Cl)cc2c1NC(=O)C2=NNc1ccc(S(N)(=O)=O)cc1	-0.15	0.48	1.94	3.63	6.02	2.58	5.19	0.03	1.28	-0.12	0.51	0.42	2.98	1.54	2.85	1.46	4.61	5.46	-2.05	1.17
CCn1c(-c2nonc2N)nc2c(C#CC(C)(C)O)nc(OCCNC)cc21	10.6	-1.05	0.6	1.42	4.25	3.52	4.33	1.82	4.29	-0.54	1.04	0.16	3.51	1.21	1.03	6.97	10.6	3.14	9.54	3.53
Nc1nccc(-c2c(-c3ccc(F)cc3)ncn2CCCN2CCOCC2)n1	1.26	-0.18	0.84	5.3	5.42	3.78	4.82	1.45	0.82	0.76	1.68	2.11	1.36	1.45	4.08	2.84	6.36	7.84	11.6	0.96
NS(=O)(=O)c1cccc(-c2cc3ccncc3cc2OCc2ccccc2)c1	4.78	0.61	-0.76	4.05	7.24	4.91	3.55	1.01	0.91	0.27	0.25	-1.15	-3.18	1.74	0.61	0.44	5.64	1.16	3.39	2.28
NS(=O)(=O)c1ccc(N/N=C2\C(=O)Nc3ccc(Cl)cc32)cc1	6.16	0.76	1.52	0.25	14.3	5.9	8.4	1.22	2.42	-0.27	2.1	0.5	4.86	1.31	3.24	3.88	10.9	3.51	10.6	2.27
COc1cc2ncnc(Nc3ccc(C)c(O)c3)c2cc1OC	0.64	-0.16	0.97	6.64	23.5	5.48	7.74	1.41	1.44	1.6	2.78	2.48	4.22	3.96	2.36	5.14	33.2	7.06	18.9	1.88
Cc1ccc2c(c1)/C(=N/Nc1ccc(S(N)(=O)=O)cc1)C(=O)N2	4.44	0.38	0.32	1.32	11	1.11	0.07	0.77	0.99	0.28	1.85	-0.58	-0.92	0.02	-2.03	1.14	1.4	-5.87	10.4	-2.1
O=C1Nc2ccc(-c3cccnc3)cc2C1=Cc1cc(Br)c(O)c(Br)c1	5.11	0.91	1.32	3.37	9.21	4.01	-0.09	6.4	37.6	8.09	46.5	8.54	49	0.52	0.45	6.08	4.86	-1.13	-0.16	3.66
Cc1ccc(O)cc1Nc1ccnc2ccc(S(C)(=O)=O)cc12	1.93	-0.05	4.61	6.2	10	5.57	7.16	0.95	1.4	0.23	0.8	0.69	1.04	2.48	2.77	47.2	89.6	15.8	52.6	2.4
N#Cc1cccc(Nc2nccc(-c3cnn4ncccc34)n2)c1	9.5	0.25	0.01	15.8	58.3	7.04	22.2	1.44	12.4	0.59	7.85	4.41	34	1.48	4.15	8.01	15.1	4.44	11.9	1.58
NS(=O)(=O)c1ccc(Nc2cc(-c3cccc(O)c3)n[nH]2)cc1	6.24	0.14	-1.99	3.73	12.8	6.63	6.34	-0.06	1.3	0.62	1.32	-2.75	-0.87	1.59	1.7	6.53	13.8	6.19	16.4	4.83
Cc1ccc(C(=O)NC2CC2)cc1-c1ccc2[nH]ncc2c1	5.77	1.24	1.27	-0.37	1.36	-5.73	-5.52	1.72	4.32	0.52	0.98	1.05	4.89	-1.55	-1.4	-8.63	-5.39	-3.95	-7.9	-3.58
Cc1ccc2c(-c3ccnc(Nc4cccc(C(F)(F)F)c4)n3)c(-c3ccccc3)nn2n1	4.11	-0.16	-0.17	2.62	7.08	4.1	4.82	1.05	1.72	-0.26	-0.7	0.5	1.85	1.8	1.94	6.3	15.8	1.03	9.81	3.23
C[C@@H](Oc1cc(-n2cnc3ccc(OC[C@@H](O)CO)cc32)sc1C(N)=O)c1ccccc1Cl	4.76	0.26	1.99	0.98	4.08	-2.13	-1.44	2.14	19.1	-0.13	1.97	2.99	22.2	-0.57	-0.59	-2.64	6.54	4.2	10.6	0.21
